# Whole data set: some 33,000 sequences, median “e-score” near -0.05, cut for the highest 2% near 0.38. What follows is part of a selection rich in the highest values, with near analogues and random picks from the rest.
# Target: T1, SIX1-Q177R homeodomain (human, UniProt Q15475 108-198, Q177R)
# T1 sequence: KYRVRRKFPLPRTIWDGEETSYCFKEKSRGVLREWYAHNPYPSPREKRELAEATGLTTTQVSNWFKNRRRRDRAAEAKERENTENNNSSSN
# Experiment: universal protein binding microarray; Universal all-10-mer PBM (8x60K, AMADID 030236), 300 nM GST-tagged protein, Alexa Fluor 488 anti-GST; buffer, salt, pH and temperature not stated (as in Berger); high values mean tight binding
# Conditions: protein: ivt; tags: N-terminal GST; dsDNA, one strand shown
# In short: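 Homeodomains carrying a GST tag were produced by in vitro transcription/translation, then quantified by anti-GST western blot against a recombinant GST standard curve. Duplicate applications at 300 nM final concentration were made to universal 'all 10-mer' protein binding microarrays in 8×60K format. The Universal PBM Analysis Suite was used to express binding as 8-mer E-scores.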
row,Sequence,binding signal
1,TCACACCA,0.434 ± 0.00571 E-score
2,ACCTCTAC,0.151 ± 0.00402 E-score
3,GGTTGCAC,0.183 ± 0.0188 E-score
4,CACCAGGG,0.284 ± 0.0249 E-score
5,CCCGGTGC,0.154 ± 0.0105 E-score
6,CCCCGGAC,0.152 ± 0.0324 E-score
7,ACACCGAT,0.473 ± 0.00479 E-score
8,GATCAACA,0.206 ± 0.00474 E-score
9,AGTATACA,0.235 ± 0.0155 E-score
10,TGTAGAAA,0.225 ± 0.0216 E-score
11,ACCCGCCA,0.152 ± 0.0278 E-score
12,CCCCCCCC,0.188 ± 0.0377 E-score
13,CGCCCGAC,0.184 ± 0.0127 E-score
14,CGCATACA,0.185 ± 0.00496 E-score
15,ATGAACCC,0.198 ± 0.0247 E-score
16,CACCGGAG,0.328 ± 0.00104 E-score
17,CGTTTACA,0.154 ± 0.0251 E-score
18,ACGTGTGA,0.293 ± 0.00636 E-score
19,AGAAGGGG,0.223 ± 0.00875 E-score
20,CCGGTGCA,0.203 ± 0.0164 E-score
21,ACACACGA,0.251 ± 0.0465 E-score
22,GGGGTACA,0.329 ± 0.00694 E-score

row,Sequence,binding signal
1,CACGGCCC,0.215 ± 0.0365 E-score
2,ACACGAGC,0.3292 ± 0.0011 E-score
3,ACCCCCAG,0.23 ± 0.0356 E-score
4,CCCGTGAC,0.155 ± 0.00256 E-score
5,CCTCTCGA,0.17 ± 0.0627 E-score
6,ACCACACG,0.297 ± 0.00738 E-score
7,AGTGTACG,0.407 ± 0.00139 E-score
8,AGATACCT,0.179 ± 0.011 E-score
9,CCACACGC,0.282 ± 0.0206 E-score
10,ACCCCAAA,0.205 ± 0.0372 E-score
11,AGGGACAC,0.402 ± 0.019 E-score
12,CCACTTGC,0.163 ± 0.00866 E-score
13,ATACCCCA,0.254 ± 0.016 E-score
14,AGGGATAC,0.165 ± 0.0372 E-score
15,CATGTGTC,0.19 ± 0.0338 E-score
16,CGGGTATC,0.374 ± 0.0147 E-score
17,CCACCCTA,0.174 ± 0.00684 E-score
18,GGTGCGTA,0.161 ± 0.0186 E-score
19,ACCAAGAG,0.213 ± 0.0142 E-score
20,CATTTACA,0.267 ± 0.0374 E-score
21,CAACACAA,0.182 ± 0.0648 E-score
22,GTATCTGA,0.236 ± 0.00609 E-score

row,Sequence,binding signal
1,AGATAGAC,0.154 ± 0.0062 E-score
2,CGCACCAC,0.206 ± 0.0107 E-score
3,CCCCTCCG,0.2736 ± 0.00272 E-score
4,CCCTTCTA,0.177 ± 0.0196 E-score
5,AGTACAAG,0.205 ± 0.0236 E-score
6,CGGAACAC,0.411 ± 0.0112 E-score
7,ATGCCAAG,0.162 ± 0.0414 E-score
8,ACCCCTCT,0.304 ± 0.0038 E-score
9,AGGATCCC,0.155 ± 0.0155 E-score
10,AGCTCGTG,0.244 ± 0.0101 E-score
11,GACCCCTA,0.203 ± 0.0141 E-score
12,CACACTAC,0.2973 ± 0.00215 E-score
13,GGTGTCTA,0.468 ± 0.0105 E-score
14,ACACTTAC,0.378 ± 0.013 E-score
15,CTAGTATC,0.161 ± 0.0474 E-score
16,CACCCGGC,0.36 ± 0.0229 E-score
17,ATATACCC,0.2382 ± 0.000608 E-score
18,AGGCGTAC,0.221 ± 0.0327 E-score
19,GACTCCTA,0.2147 ± 0.000728 E-score
20,AGCACGGG,0.155 ± 0.00564 E-score
21,TACACGAA,0.3773 ± 0.000856 E-score
22,AATCGACA,0.173 ± 0.025 E-score

row,Sequence,binding signal
1,AGAGTGTC,0.412 ± 0.00919 E-score
2,CTTTCACA,0.24 ± 0.00834 E-score
3,GTATACAC,0.411 ± 0.00685 E-score
4,CTAGTGTC,0.4067 ± 0.00058 E-score
5,ACGATCCG,0.232 ± 0.0258 E-score
6,ATCCCCCG,0.266 ± 0.0176 E-score
7,CACGTACG,0.167 ± 0.0161 E-score
8,AACACGAA,0.305 ± 0.0107 E-score
9,CCGAACCC,0.186 ± 0.0116 E-score
10,GCGTGACA,0.254 ± 0.0158 E-score
11,GTGTTGAA,0.396 ± 0.00711 E-score
12,GGGTACCC,0.234 ± 0.00584 E-score
13,ATAGGGGG,0.259 ± 0.00343 E-score
14,ACCTGGGG,0.21 ± 0.0103 E-score
15,CGGGGTAC,0.224 ± 0.0106 E-score
16,AGAGACAC,0.411 ± 0.00648 E-score
17,CTTGATAC,0.195 ± 0.0457 E-score
18,GGGTAGGA,0.213 ± 0.0147 E-score
19,AATGATCC,0.17 ± 0.0375 E-score
20,ACCCCGAG,0.317 ± 0.0221 E-score
21,ACTTCTTA,0.183 ± 0.0236 E-score
22,AACACGTA,0.343 ± 0.0046 E-score

row,Sequence,binding signal
1,CTAAGACA,0.2225 ± 0.00145 E-score
2,TCTAGACA,0.155 ± 0.0039 E-score
3,CGGTATCA,0.312 ± 0.00867 E-score
4,CACCTAAG,0.263 ± 0.00735 E-score
5,AAGGGAGT,0.181 ± 0.0594 E-score
6,GGTATCAC,0.3993 ± 0.00177 E-score
7,AACACCTC,0.456 ± 0.0111 E-score
8,GTGTATGA,0.412 ± 0.0071 E-score
9,GCGTGCTA,0.151 ± 0.031 E-score
10,ATGCACAC,0.289 ± 0.00704 E-score
11,GAGACAAC,0.1522 ± 0.00125 E-score
12,CTTACACC,0.478 ± 0.00815 E-score
13,AAACACCA,0.454 ± 0.0052 E-score
14,CCGTGTGA,0.299 ± 0.0309 E-score
15,CCGCGACA,0.241 E-score
16,ACTCTGAC,0.172 ± 0.00272 E-score
17,CACTATAC,0.261 ± 0.0244 E-score
18,ACCCATCG,0.179 ± 0.0324 E-score
19,ACTCCGCA,0.225 ± 0.0283 E-score
20,ACTGGGAG,0.223 ± 0.0162 E-score
21,GGGTATGA,0.186 ± 0.0167 E-score
22,AGTGTTAA,0.394 ± 0.0556 E-score

# Reference: publication PMC10668032, “Altered binding affinity of SIX1-Q177R correlates with enhanced WNT5A and WNT pathway effector expression in Wilms tumor”
